From PubChem
IL1B secr inh: inflammasome signaling inhibition, IL-1 beta readout. 360,000 tested, 4.7% active. THP-1 LPS/ATP IL-1B secretion, AlphaLISA, 16 h; active compounds read low. activity change, % at 57.5 µM. AID 743279; in the data active = activity change below about -50%; inconclusive = mostly about -30% to -49%
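Secreted IL-1B measured by AlphaLISA bead assay after 16 h compound exposure of THP-1 cells; compounds (final up to 57.5 uM) added 1 h before LPS (250 ng/mL) and ATP (1.25 mM) stimulation; lower signal means less secretion.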
HT1080-NT tox: kills 2HG-producing HT-1080-NT fibrosarcoma cells; 360,000 tested, 1.6% active; Potency, µM (series often up to 46.1 µM), most hits filed as cytotoxic; HT-1080-NT fibrosarcoma viability, CellTiter-Glo ATP luminescence, 48 h;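 note: NT is the 2HG producing partner of a matched IDH1 knockdown line; nearly all actives have a fitted effect of over 55% in size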
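Compounds were tested in concentration-response format on HT-1080-NT cells for 48 hours at 37 degrees C. Cell viability came from CellTiter-Glo luminescence; curves were classified by r2, response magnitude and activity.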
TDP1 cell CPT: DT40-hTDP1 cell growth loss with CPT. Potency, µM (top dose mostly 46.2 µM), hits mostly inhibitors. 420,000 tested, 12% active. chicken DT40 Tdp1-/-;hTDP1 cells + 20 nM CPT, ATP luminescence, 48 h; note: nearly all actives have a fitted effect of over 55% in size
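Chicken DT40 Tdp1-/- cells stably complemented with human TDP1 were seeded at 400 cells/well in medium containing 20 nM camptothecin, exposed to pin-transferred compounds, and grown at 37 °C for at least 48 hr. Viability was read as ATP luminescence.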
HT1080 IDH1KD tx: kills HT-1080 cells with IDH1 knockdown; HT-1080 IDH1 knockdown viability, ATP luminescence, 48 h; AID 686971; Potency, µM (top dose mostly 46.1 µM), hits mostly cytotoxic; 360,000 tested, 2% active
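Knockdown cells (IDH1KD HT-1080) received compounds 2 h after plating at 750 cells/well and were kept 48 h at 37 °C in 5% FBS RPMI. A CellTiter-Glo luminescence read gave % activity for curve fitting.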
DT40 TDP1 no CPT: qHTS for Inhibitors of human tyrosyl-DNA phosphodiesterase 1 (TDP1): qHTS in cells in absence of CPT; DT40 Tdp1-/- hTDP1 cells, no CPT, ATP luminescence, 48 h; Potency, µM (series often up to 46.2 µM), hits mostly inhibitors; 420,000 tested, 15% active; AID 686978, 2013; note: nearly all actives have a fitted effect of over 55% in size
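Camptothecin absent (DMSO only). Human TDP1-complemented DT40 knockout cells, 400 cells/well, 37 °C for minimum 48 hr; ATP measured via CellTiter-Glo, 30 min dark incubation, luminescence.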
A number is an active result; – = inactive; ? = inconclusive; · = not tested or not shown; ! = a repeat was not active; [ ] = remark or other dose. An excerpt weighted towards active compounds, which were near 19% of everything screened. Unless noted, calls come from the whole dose curve; as a rule, active = well fitted curve in the direction sought with a large enough effect; inconclusive = small, poorly fitted or top-dose-only effect, or another doubt; inactive = no such curve, though single readings can be large; an effect the other way counts as inactive or inconclusive.

SMILES	IL1B secr inh	HT1080-NT tox	TDP1 cell CPT	HT1080 IDH1KD tx	DT40 TDP1 no CPT
COc1ccc(C(C(=O)NC2CCCCC2)N(CC2CCCO2)C(=O)C2COc3ccccc3O2)cc1OC (stereo not given)	–	–	–	–	?
Cc1cc(C)c2[nH]c(=O)c(C(c3nnnn3CC3CCCO3)N3CCC(C)CC3)cc2c1 (stereo not given)	–	–	?	–	?
COc1ccc(C(=O)NCC2(c3ccc(OC)c(OC)c3)CCCC2)cc1OC	?	–	?	–	?
CCN1CCN(c2ccc(S(=O)(=O)N3CCCCC3)cc2NC(=O)c2cccc(OC(F)F)c2)CC1	?	–	?	–	20.6µM
C=CCNc1ncnc2c1ncn2[C@H]1CN(Cc2ccc(F)cc2)C[C@@H](CO)O1	–	?	?	–	?
O=S(=O)(c1ccc(Cl)c2ccccc12)N1CCCC1	–	–	–	–	0.46µM
O=[N+]([O-])/C(C=Nc1ccccc1O)=C\Nc1ccccc1O	–	–	8.2µM	?	16µM
CC(C)NC(=S)n1cc(C(=O)c2cc(Cl)cc(Cl)c2O)cn1	–	–	–	–	–
COC1CCCN(C(=O)c2ccc3oc(Cc4ccc(Cl)cc4)nc3c2)C1 (stereo not given)	–	–	–	–	?
COc1cc(-c2cc(-c3ccc(F)cc3)nc(N)c2C#N)ccc1O	–	–	?	–	?
COc1ccc(O)c(CN2CC3CCC(CC3)C2)c1	–	–	23µM	–	?
Cc1cc(C)c(S(=O)(=O)NCC(c2ccc(N(C)C)cc2)N2CCc3ccccc32)c(C)c1 (stereo not given)	·	·	18µM	·	?
Cc1cccc(NC(=O)CSc2nc3ccccc3c3nc(CCc4c(C)n[nH]c4C)nn23)c1	–	?	16µM	?	13µM
C=CCN1C(=O)C2(NNc3ccccc3O2)c2ccccc21 (stereo not given)	–	?	6.51µM	?	8.2µM
CN(C)C(=O)c1cc(-c2ccccc2)no1	–	–	–	–	–
Clc1ccccc1CNc1nc2ccccc2c2nc(-c3ccccc3)nn12	·	·	–	·	–
Cc1ccc(/C=C2/SC(=S)N(CC(=O)Nc3ncc(Cc4ccc(C)cc4)s3)C2=O)cc1	–	–	23.1µM	–	11.6µM
CCOC(=O)C1=C(C)NC(C)=C(C(=O)OCC)C1C(=O)OCC(=O)NCc1ccccc1OC	?	–	?	–	?
COc1cc(C(C)=O)ccc1COc1ccc(C(=O)OCC(=O)NC2CCS(=O)(=O)C2)cc1OC (stereo not given)	–	?	?	–	21µM
CCN(CC)S(=O)(=O)c1ccc(Cl)c(C(=O)Nc2nncs2)c1	–	–	–	–[9.24 µM]	–
COc1cccc(NC(=O)N2CCC(n3c(C)nc4cccnc43)CC2)c1	·	·	–	·	–
CN1CCN(c2nc3cc(C(F)(F)F)ccc3n3cccc23)CC1	?	?	?	23µM	21µM
O=C(Nc1ccc(C(=O)N2CCOCC2)cc1)c1cnn2c(C(F)F)cc(-c3ccccc3)nc12	–	–	?	–	5.8µM
Cc1cccc(-c2sc(Nc3ccccc3)n[n+]2-c2ccccc2)c1	–	–	?	–	?
O=C(Cn1c2ccccc2c(=O)c2ccccc21)N/N=C/c1cc([N+](=O)[O-])ccc1N1CCCCCC1	–	–	–	–	–
SMILES	IL1B secr inh	HT1080-NT tox	TDP1 cell CPT	HT1080 IDH1KD tx	DT40 TDP1 no CPT
CN(Cc1ccco1)c1ncnc2ccc(-c3cccnc3)cc12	·	·	14.6µM	·	18.4µM
CCc1c(C)sc2c1CCN(Cc1cccc(OC)c1)C2c1ccccc1 (stereo not given)	·	·	7.3µM	·	5.2µM
Cn1ccnc1C(=O)c1ccc(NN)c([N+](=O)[O-])c1	-217	–	–	?	–
O=C(Nc1cccc(S(=O)(=O)N2CCOCC2)c1)c1ccc2c(=O)n3c(nc2c1)CCCCC3	-86	?	13µM	–	10µM
COc1cccc(OCCNc2cc(Cl)ccc2[N+](=O)[O-])c1	?	–	?	–[9.24 µM]	–
C/C(=N\NC(=O)C(C)n1nc(C)c([N+](=O)[O-])c1C)c1ccccc1O (stereo not given)	–	?	4.11µM	9.2µM	1.84µM
